Sampled rows, rich in hits. Any-hit rate of the full collection: about 1.3%.
NCOA3 inh: inhibits human SRC3 coactivator | Q9Y6Q9 | HEK293 GAL4-SRC3 luciferase reporter, luminescence | inhibition, % at 3.6 µM | actives 0.17% (n = 360,000);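 active means inhibition above a per-campaign cutoff, the mean of all compounds plus 3 SD, cut at about 60% in these data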;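 further: 0% = DMSO-treated cells and 100% = gossypol-treated cells at 36 µM; higher means less SRC3-driven luciferase light from the GAL4 reporter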
NCOA1 inh: inhibitors of human steroid receptor coactivator 1 (SRC1) | actives 0.12% (n = 360,000) | Q15788 | AID 588354 | inhibition, % at 3.6 µM | HEK293 GAL4-SRC1 luciferase reporter, luminescence;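 active means inhibition above the campaign mean plus 3 SD, with each screening campaign given its own cutoff, cut at about 60% in these data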;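 further: 0% = DMSO treated cells and 100% = gossypol at 36 µM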
NR2F2 inh: NR2F2 (human) inhibition, primary screen | P24468 | HEK293T NGFI-A luciferase reporter, luminescence | inhibition, % at 8.6 µM | actives 0.7% (n = 370,000) | AID 686940;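 active means inhibition above a per-plate cutoff, mean inhibition of test wells between control levels plus 3 SD, cut at about 38% in these data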;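 further: cells cotransfected with COUP-TFII expression vector driving the NGFI-A reporter; 0% = median of COUP-TF2 test wells and 100% = reporter-only cells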
NR5A2 inv ag: suppresses constitutive activity of human LRH-1 | HEK293T StAR-luciferase reporter, LRH-1 transfected, 24 h | actives 0.13% (n = 360,000) | inhibition, % at 3.6 µM | O00482;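 active means inhibition above the mean inhibition of all tested compounds plus 3 SD, cut at about 73% in these data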;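 further: 0% = DMSO wells and 100% = reporter-only cells lacking LRH-1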
Gli-Sufu antag: blocks Gli-Sufu signaling in a luciferase reporter. Sufu-KO-LIGHT fibroblasts, Gli luciferase reporter luminescence. inhibition, % at 5 µM. actives 0.74% (n = 340,000). AID 588413;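 active means inhibition above about 55%, limit read from the data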;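 further: 0% = DMSO-treated cells and 100% = wells with medium but no cells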
NCOA2 inhibitor: inhibits human steroid receptor coactivator 2; Q15596; inhibition, % at 9 µM; HEK293 GAL4-SRC2 luciferase reporter, luminescence; actives 0.17% (n = 370,000);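 active means inhibition above the mean inhibition of all tested compounds plus 3 SD, set per campaign, cut at about 52% in these data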;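 further: 0% = DMSO treated cells and 100% = cells given Gossypol at 36 µM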
Starred values were filed as active, the others as inactive; . = no result given.

SMILES	NCOA3 inh	NCOA1 inh	NR2F2 inh	NR5A2 inv ag	Gli-Sufu antag	NCOA2 inhibitor
COc1cccc(-c2nc(-c3ccccn3)no2)c1	.	.	34	.	-14	58*
C[C@@H](C(=O)Nc1ccc2c(c1)OCCO2)n1c(=O)[nH]c2ccccc2c1=O	67*	61	28	52	46	41
Cc1ccc(-c2nnn(CC(=O)N(Cc3cccs3)C(C(=O)NCC3CCCO3)c3ccco3)n2)o1 (stereo not drawn)	12	-1	3	16	-8	17
O=C(NCCc1cn2ccccc2n1)c1ccccc1F	-10	-18	-1	2	-8	-3
CC(C)CC(=NNC(=O)c1ccncc1)c1cc(Cl)ccc1O	71*	53	4	45	30	-5
COC(=O)CSc1nc(N)c(C#N)c(-c2ccco2)c1C#N	0	-12	1	3	7	-34
O=S(=O)(CS(=O)(=O)c1ccccc1Br)c1ccccc1Br	.	.	-13	.	.	-12
CCn1nc([N+](=O)[O-])c(C(C#N)c2nc3cc(C(F)(F)F)ccc3s2)c(Cl)c1=O (stereo not drawn)	62*	-45	17	14	-3	-11
C[C@@H]1CN([C@H](C)CO)C(=O)c2cc(C#CC3CC3)cnc2O[C@H]1CN(C)S(C)(=O)=O	-38	-20	-7	-5	.	-15
CCN(CC)S(=O)(=O)c1ccc(OC)c(NC(=O)CC2CCCC2)c1	-39	-11	-6	8	8	7
Nc1nc(=S)c2ncn([C@@H]3O[C@H](CO)[C@@H](O)[C@H]3O)c2[nH]1	55	44	-15	81*	-52	-16
C=CS(=O)(=O)c1ccc(Oc2ccc(S(=O)(=O)C=C)cc2)cc1	-135	-295	75*	9	6	70*
C=CCN1C[C@@H](COCc2ccccc2)OCCS1(=O)=O	.	.	-8	.	.	-7
CCc1ccc(-c2nc(CS(=O)CC(=O)NCc3ccco3)c(C)o2)cc1 (stereo not drawn)	33	21	32	41	18	54*
Cc1ccc(C(=O)N/N=C/c2c(O)ccc3ccccc23)cn1	74*	68*	-10	87*	35	48
COc1ccc(C(=O)NC2CC3CCCC(C2)N3CC(C)C)cc1OC (stereo not drawn)	-4	0	8	-1	3	-3
O=C1C=CC(=O)C(CNc2ccc(C(=O)OCc3ccccc3)cc2)=C1	-15	-75	12	-42	7	67*
Cc1cccc(C)c1NC(=O)CCCSc1nnnn1C	-18	-6	10	-7	4	-19
CCc1nc(N2CCN(C(=O)c3ccco3)CC2)c2c3c(sc2n1)CCCC3	3	-2	11	10	6	18
CCOc1cc2c(cc1OCC)C(c1ccc(OC)cc1)N(c1ccccc1)C(=O)C2 (stereo not drawn)	-33	-28	3	76*	0	-21
Oc1ccc(N=Nc2ccc3c(c2)OCCO3)c2cccnc12	59	37	34	4	.	52*
CCOC(=O)/C(=C\c1cccnc1)C(=O)c1cc(C(C)=O)c(Nc2ccccc2)s1	-14	-96	.	28	60*	.
COc1ccc(NC(=O)C2Cc3c(-c4cccc(C(N)=O)c4)ccnc3O2)cc1OC (stereo not drawn)	1	18	20	17	.	-7
c1ccc(Cn2cc(CCOCc3ccccn3)c3ccccc32)cc1	.	.	4	.	.	-14
O=C(NC1CCCCC1)C(c1ccccc1F)n1c(=O)c(-c2cc3ccccc3[nH]2)nc2ccccc21 (stereo not drawn)	.	.	1	23	.	2
COc1ccccc1/C=C/C(=O)c1c2c(c(C)[nH]c1=O)CCCC2	65*	31	4	12	5	58*
Cc1ccc(C2=NC(C(F)(F)F)(C(F)(F)F)c3c(n(-c4ccc(F)cc4)c(=O)[nH]c3=O)N2)cc1	15	-1	-5	13	40	10
COCC(C)n1c(C)cc(C(=O)COC(=O)c2cnc(Cl)c(Cl)c2)c1C (stereo not drawn)	12	-7	-31	8	-5	28
COc1ccccc1C(=O)N/C(=C\c1ccc(Br)cc1)C(=O)NCCC(=O)O	0	3	10	0	-5	11
